G9a block: inhibitors of human histone lysine methyltransferase G9a. Q96KQ7. G9a H3K9 monomethylation, AlphaScreen, 2 h. Potency, µM (series often up to 102 µM), actives largely listed as inhibitors. 350,000 compounds, 8.8% hits; also: nearly all actives have a fitted effect of over 75% in size
Target sequence (Q96KQ7 913-1193 limits assumed): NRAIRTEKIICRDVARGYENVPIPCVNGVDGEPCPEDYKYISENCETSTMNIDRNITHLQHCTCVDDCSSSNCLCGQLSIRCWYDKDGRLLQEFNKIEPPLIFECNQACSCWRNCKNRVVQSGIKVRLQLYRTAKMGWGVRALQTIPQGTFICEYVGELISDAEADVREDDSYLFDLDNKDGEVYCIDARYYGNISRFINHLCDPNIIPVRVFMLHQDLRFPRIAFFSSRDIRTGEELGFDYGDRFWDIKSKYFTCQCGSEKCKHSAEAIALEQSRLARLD
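Using a bead-based AlphaScreen, monomethylated H3K9 product from 2 h room-temperature reactions (G9a 20 nM, peptide 500 nM, SAM 20 uM) was detected with 0.5 ug/mL rabbit anti-H3K9me1 antibody.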
HP1b binding inh: HP1-beta chromodomain-methylated histone interaction inhibition; P83916; AlphaScreen HP1-beta / biotin-H3K9me3 peptide binding; Potency, µM (titrated, usually from 114 µM), hits mostly inhibitors; 390,000 compounds, 0.56% hits; AID 540317; also: nearly all actives have a fitted effect of over 70% in size
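Compound inhibition of the preformed complex between 50 nM HP1-beta and 50 nM biotinylated H3K9me3 peptide was read by AlphaScreen. Buffer was PBS pH 7.4 with 0.01% Tween-20. Incubations ran 30 min at room temperature, with 10 ug/mL donor/acceptor beads.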
BAZ2B inh: BAZ2B (human) inhibition | Q9UIF8 | AlphaScreen BAZ2B-H3K14Ac peptide displacement | Potency, µM (top dose mostly 114 µM), actives largely listed as inhibitors | 360,000 compounds, 4.4% hits | AID 504333; also: nearly all actives have a fitted effect of over 60% in size
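AlphaScreen displacement of biotin-H3(5-23)K14Ac peptide (50 nM final) from BAZ2B (50 nM final) in PBS pH 7.4, 0.01% Tween-20; complex preformed 30 min RT, then compounds (top 110 uM) 30 min RT, beads 20 min dark.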
PI5P4Ka inh: inhibitors of human PI5P4K alpha | 330,000 compounds, 1.2% hits | max response, % | AID 652105 | PI5P4Kalpha enzyme, ADP-Glo luminescence, 60 min; hits give low values; active = max response of -50% or lower; inconclusive = between -30% and -50%; inactive = -30% or higher; also: value at the top dose of about 77 µM
Target sequence (P48426 whole entry, looked up): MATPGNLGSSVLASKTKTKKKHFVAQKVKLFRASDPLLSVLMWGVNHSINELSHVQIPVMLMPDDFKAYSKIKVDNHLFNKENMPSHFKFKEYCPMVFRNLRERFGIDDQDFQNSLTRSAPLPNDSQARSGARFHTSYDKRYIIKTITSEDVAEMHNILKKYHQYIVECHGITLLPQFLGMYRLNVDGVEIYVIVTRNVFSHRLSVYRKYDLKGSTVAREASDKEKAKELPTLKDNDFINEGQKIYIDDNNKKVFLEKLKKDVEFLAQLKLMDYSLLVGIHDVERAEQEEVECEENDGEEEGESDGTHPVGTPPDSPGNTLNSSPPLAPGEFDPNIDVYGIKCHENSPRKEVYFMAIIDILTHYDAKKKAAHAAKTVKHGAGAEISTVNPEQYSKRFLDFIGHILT
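Compounds were pin-transferred onto PI5P4Kalpha and substrate in HEPES pH 7.4 buffer with EGTA, CHAPS and 5% DMSO. ATP (5 microM final) started the reaction, which ran 60 minutes at room temperature before ADP-Glo detection.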
L3MBTL1 inh: inhibitors of human L3MBTL1. Q9Y468. AlphaScreen L3MBTL1–H3K9me1 peptide binding. Potency, µM (top dose mostly 57.1 µM), hits mostly inhibitors. 230,000 compounds, 0.66% hits. AID 485360; also: nearly all actives have a fitted effect of over 60% in size
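L3MBTL1 50 nM + b-AHA-H3(1-15)K9me1 75 nM, 30 min RT; compound added, 30 min RT; streptavidin donor/Ni-chelate acceptor beads 10 ug/mL each final, 30 min RT dark; AlphaScreen read.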
JMJD2A Tudor: blocks the human JMJD2A Tudor domain | Potency, µM (top dose mostly 114 µM), hits mostly inhibitors | O75164 | 390,000 compounds, 4.4% hits | AID 504339 | AlphaScreen JMJD2A-Tudor / H3K4me3 peptide binding; also: nearly all actives have a fitted effect of over 50% in size
Numbers stand for hits; 0 = inactive; ? = inconclusive; - = no result shown; [ ] = dose if it differs, or a comment. The list is not random: actives were taken first. Their share in the collection is about 11%. Unless noted, calls follow the shape of the dose curve; as a rule, active = well fitted inhibition curve with a large enough effect; inconclusive = small, poorly fitted or top-dose-only effect; inactive = no such curve, though single readings can be large or run the other way.

SMILES	G9a block	HP1b binding inh	BAZ2B inh	PI5P4Ka inh	L3MBTL1 inh	JMJD2A Tudor
COc1ccc(-n2c(=O)c3c(C)c(C)sc3n(CC(=O)NCc3ccc(C)cc3)c2=O)c(OC)c1	0	0	0	-	-	0
O=C(Nc1nc(-c2cccs2)cs1)C1=COCCO1	0	?	0	0	0	14µM
O=C(O)c1cc2ccccc2c(N=Nc2cccnc2)c1O	50µM	?	?	0	-	0
Cc1cc2oc3c(c(=O)c2cc1C)C(c1ccc(F)cc1)N(CCCN1CCOCC1)C3=O (stereo unspecified)	?	0	0	0	0	0
CCN(CC)c1ccc(N=CN2CCOCC2)cc1	11µM	?	?	0	-	79µM
CC[C@@H]1Cn2c(c3nc(-c4cc(Cl)cc(Cl)c4Cl)nc-3n(C)c2=O)N1	0	-	-	-	-	-
Cc1ccc(NC(=O)CSCC(=O)N(C)CC(=O)Nc2cccc3ccccc23)cc1	0	0	0	0	0	0
O=C(O)c1csc(-c2ccc(Cl)cc2)n1	56µM	0	?	0	0	0
CN(C)Cc1nc2ccccc2c(=O)n1Cc1nc(-c2cc3ccccc3o2)cs1	?	0	?	0	0	50.1µM
COc1ccc(/C=N/NC(=O)C2c3ccccc3-c3ccccc32)cc1	45µM	0	0	0	0	0
O=C(CCCN1C(=O)CSc2ncccc21)N1CCN(Cc2ccccc2)CC1	35.5µM	0	0	0	0	0
O=C(COC(=O)c1ccc(Br)o1)Nc1ncc(Cl)cc1Cl	?	0	50µM	?	-	?
COc1ccccc1CNC(=O)CSc1ncc2c(n1)-c1cc(Cl)ccc1N(Cc1ccccc1)S2(=O)=O	0	0	0	-	-	0
CN(C)c1ccc(NC(=O)c2cccc(N3C(=O)CCC3=O)c2)cc1	39.8µM	0	0	-	0	0
O=C(/C=C/c1ccccc1Cl)c1ccccc(=O)c1O	31.6µM	?	56.2µM	0	0	?
O=C(CCN1C(=O)/C(=C\c2ccccc2)SC1=S)N1CCCCC1	0	0	0	0	-	0
O=[N+]([O-])c1ccc(C(c2sc3nc(-c4ccco4)nn3c2O)N2CCN(Cc3ccccc3)CC2)cc1 (stereo unspecified)	?	0	?	-	-	?
Cc1cccc(N2CCN(S(=O)(=O)c3ccc(-c4cc(C(F)(F)F)on4)s3)CC2)c1C	0	0	0	-	-	0
COc1ccccc1NC(=O)CSc1nnc(Cc2ccccc2)o1	14.1µM	0	0	-	-	0
CCC(=O)OC1=CN(Cc2ccccc2)S(=O)(=O)c2ccccc21	0	0	0	-	-	0
O=C(CSc1nc2ccccc2c(=O)n1-c1ccc(F)cc1)Nc1ccc(N2CCOCC2)cc1	44.7µM	0	0	0	0	0
O=C(N/N=C/c1ccccc1O)NC12CC3CC(CC(C3)C1)C2	0	0	0	0	-	0
O=C(O)[C@H](Cc1ccccc1)N1Cc2ccccc2C1=O	79.4µM	0	?	0	-	0
S=c1[nH]nc(-c2ccc3ccccc3n2)n1-c1ccc2ncccc2c1	2µM	0	?	0	0	0
CCOc1cc(C2C(C#N)=C(N)SC(N)=C2C#N)ccc1OCCN1CCOCC1	2.5µM	?	0	-	0	45µM
SMILES	G9a block	HP1b binding inh	BAZ2B inh	PI5P4Ka inh	L3MBTL1 inh	JMJD2A Tudor
CCc1c(C)nc2nncn2c1Nc1cccc(C)c1	0	0	0	-	-	0
O=C(c1cc2c([nH]c1=O)CCCC2)N1CCc2c([nH]c3ccccc23)C1c1ccccc1F (stereo unspecified)	-	0	?	0	0	?
Cc1ccc(-n2[nH]c(=O)c(-c3ccccn3)c2C)cc1	0	0	45µM	0	0	0
O=C(C#Cc1ccccc1)c1ccccc1	-	-	-	0	-	-
COc1cccc(NC(=O)C(CCSC)NC(=O)C2CCC(C)CC2)c1 (stereo unspecified)	?	0	0	-	-	0
CCOc1ccccc1CNC(=O)Cn1cc2c(n1)-c1c(oc(C(=O)N3CCCC3)c1C)CC2	?	0	0	-	-	0
COc1ccc(-c2nnc(SCC(=O)NC3CCCCC3)n2N)cc1	45µM	0	0	0	0	0
Cc1ccc(C2=NN(CCC(=O)NCCc3cccc(C)c3)C(=O)CC2)cc1	0	0	0	-	-	0
c1ccc(CNc2ccnc(-c3cccnc3)n2)cc1	0[0.501 µM]	-	-	-	-	-
Cc1nc(SCC(=O)Nc2ccc(Cl)cc2[N+](=O)[O-])nc(C)c1C	11µM	?	45µM	0	0	?
COCCn1nnnc1CN1CCOCC1	50µM	0	0	-	0	0
Clc1cccc(-n2ncc3c(NCCC4=CCCCC4)ncnc32)c1	0	0	0	-	-	0
Cc1ccc(CN(C(=O)c2ccc([N+](=O)[O-])cc2)c2ccccn2)cc1	?	0	?	-	-	?
CCOc1ccc(C(=O)CSc2nnc3cc(C)c4ccccc4n23)cc1	0	0	0	-	-	0
CSc1ccccc1C(=O)C1CCCN(C(=O)c2cncs2)C1 (stereo unspecified)	0	0	0	0	-	20µM
Nc1nnc(SC2CC(=O)N(c3ccccc3)C2=O)s1 (stereo unspecified)	8.9µM	?	0	0	-	45µM
CN(C)CCCNC(=O)/C(=C/c1ccc(-c2ccc([N+](=O)[O-])cc2)o1)NC(=O)c1ccccc1	0	0	0	0	0	0
Nc1ccc(S(=O)(=O)N2CCN(S(=O)(=O)c3c(F)cccc3F)CC2)cc1	-	-	-	-	-	89µM
CC(=O)c1cccc(NC(=O)Nc2nnc(N3CCCC3)s2)c1	0	0	0	-	-	0
CCC1CCCCN1CCCNC(=O)CC1Oc2ccc(C)cc2NC1=O (stereo unspecified)	32µM	0	0	0	0	0
Cc1ccc(C(=O)/C=C/c2cn(CC(O)CN3CCc4ccccc43)c3ccccc23)cc1 (stereo unspecified)	13µM	0	?	-	-	25µM
O=C(CN1C(=O)/C(=C/c2ccccc2)SC1=S)Nc1cccnc1	0	0	?	0	0	0
NCCCC[C@@H](C(=O)N1CCNCC1)n1cc(CN)nn1	0[2.33 µM]	0	0	0	0	0
COc1ccc(C)cc1NC(=O)C1CCCN(S(=O)(=O)c2ccc3c(c2)oc(=O)n3C)C1 (stereo unspecified)	0	0	0	-	-	0
CCCOP(=O)(c1ccc(N(C)C)cc1)C(O)c1cc(OC)ccc1OC (stereo unspecified)	0	0	0	0	-	0
Oc1ccc2ccccc2c1C=Nc1ccc(N2CCOCC2)cc1	?	?	40µM	0	-	50µM
Cc1ccc(CCNC(=O)c2c[nH]c3ccc(S(=O)(=O)Nc4cccc(C(F)(F)F)c4)cc3c2=O)cc1	0	0	0	-	-	0
